# Only some compounds are listed: those with a hit (about 4.1% of all), similar ones and a draw of the others.
# UHRF1 MBD2 ctr: human UHRF1 methylated DNA binding inhibitors. UHRF1 binding to methylated oligo, TR-FRET. inhibition, % at 4.4 µM. actives 0.75% (n = 370,000);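 also: UHRF1 SRA domain binding a hemimethylated CpG hairpin DNA probe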
# MBD2 inh: inhibitors of human MBD2 binding to methylated oligonucleotide; actives 0.31% (n = 370,000); Q9UBB5; TR-FRET; inhibition, % at 4.4 µM; in the data active = inhibition above about 13%
# ABHD5 PLIN5 PPI: ABHD5-PLIN5 protein interaction inhibition; Q00G26+Q8WTS1; Split G. princeps luciferase complementation, luminescence, 4 h; inhibition, % at 4 µM; actives 0.78% (n = 360,000); AID 602281;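 active = inhibition above the mean inhibition across every tested compound plus 3 SD, cut at about 22% in these data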
# PRMT1 inh: PRMT1 (human) inhibition, primary screen; Q99873; recombinant PRMT1, activity-based probe fluorescence polarization; inhibition, % at 2.79 µM; actives 1.3% (n = 370,000);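 active = inhibition above about 21% made by adding two undisclosed values, limit read from the data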
# LEDGF integ inh: blocks HIV-1 LEDGF/p75-dependent DNA integration; inhibition, % at 3.7 µM; AID 743269; TR-FRET IN-LEDGF/p75 DNA integration, Eu/Cy5; actives 0.64% (n = 370,000);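 active = inhibition above the screen-wide mean plus 3 SD, cut at about 13% in these data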;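 also: signal is the Cy5 over europium emission ratio at 671 and 618 nm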
# rCAG RNA binder: molecules binding r(CAG) RNA repeats; r(CAG) RNA repeat, TO-PRO-1 dye displacement fluorescence; inhibition, % at 3 µM; actives 1.3% (n = 370,000); AID 651821;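 active = inhibition above the plate cutoff, the mean of all test compounds on that plate plus 3 SD, cut at about 35% in these data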;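 also: higher means more dye released from RNA so lower well fluorescence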
# UHRF1 ctr MBD2: UHRF1 methyl-oligo binding inhibition as MBD2 counter-screen. shares compounds with MBD2 inh. UHRF1 binding to methylated oligonucleotide, TR-FRET. inhibition, % at 4.4 µM. actives 25% (n = 1,000);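 also: UHRF1 SRA domain binding a labeled hemimethylated CpG hairpin DNA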
# MBD2 confirm: MBD2-DBD methyl-DNA binding inhibition, TR-FRET confirmation; shares compounds with MBD2 inh; TR-FRET MBD2-DBD binding to methylated oligonucleotide; inhibition, % at 4.4 µM; actives 26% (n = 1,000); in the data active = inhibition above about 14%
# A number is an active result; 0 = inactive; - = no result given. Rule as the data show it, unless noted: active = inhibition above about 21%; inactive = the rest.
SMILES,UHRF1 MBD2 ctr,MBD2 inh,ABHD5 PLIN5 PPI,PRMT1 inh,LEDGF integ inh,rCAG RNA binder,UHRF1 ctr MBD2,MBD2 confirm
COc1ccc(S(=O)(=O)N(C)C[C@@H]2Oc3c(NC(=O)Nc4ccccc4)cccc3C(=O)N([C@@H](C)CO)C[C@H]2C)cc1,0,0,-,0,0,-,-,-
COc1cc(OC)c(-c2c3cc(O)c(=O)cc-3oc3cc(O)c(O)cc23)cc1OC,0,15.2,0,23.6,83.8,0,0,0
CC(C)C[C@H]1COc2cccc(N3CCSCC3)c2S(=O)(=O)N1C,0,0,-,0,0,0,-,-
Cc1ccc(CNC(=O)c2nnn(-c3cccc(C)c3)c2N)cc1,28,15,0,0,0,0,0,0
COc1ccc(NC(=O)CSc2nc3[nH]ncc3c(=O)n2-c2ccccc2OC)cc1OC,26,17,0,0,0,0,0,0
CCNC(=O)Nc1ccc2c(c1)C(=O)N(C)[C@H]1CC[C@H](CC(=O)N[C@H](C)c3ccccc3)O[C@@H]1CO2,0,0,-,0,0,0,-,-
COCCNc1ncnc2c1ncn2[C@H]1CN(Cc2ccco2)C[C@@H](CO)O1,0,23.6,0,0,0,0,0,0
CN(Cc1nccn1C)C(=O)c1cc(COc2cccc(C(F)(F)F)c2)on1,0,0,0,0,0,0,-,-
O=C(NCCCN1CCCC1=O)Nc1ccc(Cl)cc1,0,14,0,0,0,0,0,0
COc1ccc2oc3cc(C)[n+]([O-])c(-c4ccc(Cl)cc4)c3c2c1,0,13.2,0,0,0,0,0,0
COC(=O)C[C@@H]1CC[C@@H]2[C@@H](COc3ccc(NC(=O)Nc4ccc(F)cc4)cc3C(=O)N2C)O1,0,0,-,0,0,0,-,-
Clc1ccc(-c2nnc(SCc3cccc4ccccc34)n2Cc2ccco2)cc1,0,0,-,0,0,0,-,-
CCC(=O)c1ccc(OCC(=O)NCc2ccccc2CN2CCCC2)cc1,0,34.7,0,0,0,0,0,0
O=C(C(=O)N1CCC(CNS(=O)(=O)c2ccccc2OC(F)(F)F)CC1)c1cccs1,27.0,27.8,-,0,0,0,0,0
CCc1ccc(/C=C2\SC(=S)N(CCC(=O)Nc3cc(C)on3)C2=O)cc1,0,0,0,0,0,0,-,-
O=C(CSC1=NCCN1)NC1CCCCCC1,0,0,0,0,0,0,-,-
CCCCCCC12C(=Cc3cc(C)ccc31)c1ccccc1C(CC(=O)NCc1ccccc1)N2C(=O)OC (centres undefined),54,29,-,0,0,0,0,0
COc1cccc(C(=O)Nc2ccc(Oc3cccc(C(F)(F)F)c3)nc2)c1,0,13.5,0,0,0,0,0,0
N#CCC(=O)Nc1ccc(C(=O)OCC(=O)c2ccc3c(c2)NC(=O)CO3)cc1,0,14.0,0,0,0,0,0,13.3
COC(C(=O)N1CCC(CCC(=O)Nc2ccccc2)CC1)c1ccccc1 (centres undefined),27,15,0,0,0,0,0,0
Cc1n[nH]c(C)c1S(=O)(=O)NCCc1cccc(F)c1,0,0,-,0,0,0,-,-
CN1CCn2cnc(C(=O)Nc3ccc(CNC(=O)OC(C)(C)C)cc3)c2C1=O,25.5,15.4,0,0,0,0,0,0
CCOc1ccc(NC(=O)c2cccc(-n3cccc3)c2)cc1S(=O)(=O)N1CCOCC1,54,31,0,0,0,0,77,68
O=C(OCC#CCSc1nnc(-c2cccc3ccccc23)o1)c1ccc(C(F)(F)F)cc1,0,0,-,0,0,-,-,-
COc1ccc(NC(=O)N(C)C[C@H]2OCc3cn(nn3)CCCC(=O)N([C@H](C)CO)C[C@@H]2C)cc1,0,0,-,0,0,0,-,-
SMILES,UHRF1 MBD2 ctr,MBD2 inh,ABHD5 PLIN5 PPI,PRMT1 inh,LEDGF integ inh,rCAG RNA binder,UHRF1 ctr MBD2,MBD2 confirm
CC(=O)OC[C@@H]1CN(Cc2ccccc2)C[C@H](n2ccc3c(N)ncnc32)O1,0,35.8,0,0,0,0,0,0
O=C(c1ccc(-c2ccc([N+](=O)[O-])cc2)o1)N1CCCC(C(F)(F)F)C1 (centres undefined),0,0,0,0,0,0,-,-
COc1ccc(NC(=O)c2ccc(NC(=O)CN3CCN(c4ccccc4O)CC3)cc2)cc1,0,0,0,0,0,0,-,-
COC(=O)[C@]12C[C@H](CC(=O)N3CCSCC3)C(=O)N(Cc3ccc4c(c3)OCO4)C1=C[C@H](COCc1ccccc1)O[C@@H]2C,0,0,-,0,0,0,-,-
CCN1CCC(NCCc2ccc(F)cc2)CC1,0,0,0,0,0,0,-,-
CCc1cccc(NC(=O)CNC(=O)N2CC(=O)Nc3ccccc32)c1,0,14,0,0,0,0,0,0
